Laboratory results: ChEMBL document CHEMBL3988442, “University of Dundee, Small-Polar-MMV Screening Library” (2021)
The campaign covered roughly 48,000 compounds. About 13,000 (27%) showed an effect of 50% or more. This is one part of the list.

Tested on: Wolbachia pipientis
Test: Anti-Wolbachia Cell-Based Screen
Format: functional
Design: scale not given: in the data most compounds retested in dose-response had high values
Conditions: 5 µM

Row | Structure (SMILES) | Percent Effect
1 | CCS(=O)(=O)N1CCC2(CN(C(=O)c3cscn3)C2)C1 | 7.529%
2 | CCC(Nc1nnnn1-c1ccccc1)C(=O)NC1CCSCC1 (centres undefined) | 2.585%
3 | Cc1csc(C(C)(C)NCCCS(C)(=O)=O)n1 | -31.79%
4 | CCN1CCOC(CNCc2ccccc2OCC(=O)N(C)C)C1 (centres undefined) | -2.531%
5 | CCCn1nccc1S(=O)(=O)N1CCC2(CCCN(C(C)C)C2=O)C1 (centres undefined) | 7.399%
6 | CCN(C)c1ncnc2c1CCN(Cc1ccoc1)CC2 | 5.87%
7 | Cn1ncnc1CNC1CCc2cc(Cl)ccc21 (centres undefined) | -6.658%
8 | Cc1ccc(CC(=O)N2C[C@@H](CN(C)C)[C@@H](CO)C2)cc1C | -3.019%
9 | O=C(CCc1ccsc1)N1CCC(Cc2ccc(CO)cc2)C1 (centres undefined) | -8.756%
10 | CCN1CCCC(c2c(-c3ccccc3)ncn2CCc2c[nH]cn2)C1 (centres undefined) | -19.27%
11 | Cc1ccc(S(=O)(=O)NCCCN2CCC(O)CC2)c(F)c1 | 10.81%
12 | CC1c2ncc(CNC(=O)C3CC3)n2CCN1Cc1ccccn1.O=C(O)C(F)(F)F.O=C(O)C(F)(F)F (centres undefined) | 93.52%
13 | COCC(O)CN1CCC(=O)N(CC(=O)C(C)(C)C)Cc2ccccc21 (centres undefined) | 110.3%
14 | CCC1CN(Cc2nnc(C3CC3)o2)CCC(=O)N1Cc1ccccc1 (centres undefined) | 1.6%
15 | O=C(NCCO)Nc1ccc(Br)c(F)c1 | -6.574%
16 | CC1CN(Cc2ccccc2)CCCN1CCCS(C)(=O)=O (centres undefined) | -4.156%
17 | Cc1nc(CN2CCCC(CCc3ccc(F)cc3F)C2)c[nH]1 (centres undefined) | 10.82%
18 | COc1ccc(Cl)cc1-n1c(COC(C)C)n[nH]c1=O | 9.918%
19 | CCNC(=O)[C@@H]1C[C@@H](NC(=O)c2cccnc2O)CN1Cc1ccsc1 | 9.29%
20 | CCC(C)NC(=O)c1ccccc1-n1cnnn1 (centres undefined) | -7.012%
21 | CN(C)C(=O)c1c[nH]nc1C1CCN(S(=O)(=O)c2ccccc2)CC1 | 115.3%
22 | Cc1ncsc1CN1C[C@@H]2COC[C@]2(C(=O)NC2CC(F)(F)C2)C1.O=C(O)C(F)(F)F | 20.27%
23 | O=C(Nc1ccc(F)c(-n2cccc2)c1)NC1(CCO)CCOCC1 | 29.93%
24 | COc1cc2c(nn1)CCN(Cc1ncc(C(C)(C)C)o1)C2 | 5.733%
25 | COCCN1CCC(NC(=O)NCC2(c3cccc(F)c3)CC2)C1 (centres undefined) | 7.702%
26 | Cc1ccc(C(C)NC(=O)N2CCN(C(=O)CC(F)(F)F)CC2)o1 (centres undefined) | -14.24%

Row | Structure (SMILES) | Percent Effect
27 | CNc1cc2c(nn1)CCN(C(=O)c1ccoc1)C2 | 3.239%
28 | O=S(=O)(C1CC1)N1CC[C@]2(C[C@@H](OCC3CCOCC3)CO2)C1 | -13.41%
29 | CC(NCc1cccc2c1OCCO2)c1cc2c(cc1Br)OCCO2 (centres undefined) | -2.569%
30 | CCOC(=O)CNC(=O)N1CCc2onc(-c3ccc(Cl)cc3)c2C1 | -4.75%
31 | Cc1nn(C)c(N(C)C)c1CNCCCN(C)S(C)(=O)=O | -15.04%
32 | CN1CCCN(C[C@@H]2CN(c3nc(C(N)=O)cs3)C[C@@H]2CO)CC1 | 120.2%
33 | O=C(NCCNc1ncccn1)C1CCN(C(=O)c2ccoc2)CC1 | 101.2%
34 | Cc1nc(CNCc2c(C)nn(C)c2N2CCOCC2)cs1 | -13.32%
35 | COc1ccc(-n2ncc(C(C)NC3CCOCC3)c2C)cc1 (centres undefined) | -6.318%
36 | Cn1nc(COCC2CC2)c2c1CN(CC1CC1)CC2.O=C(O)C(F)(F)F.O=C(O)C(F)(F)F | 100.4%
37 | Cc1nn(C)c2ncc(S(=O)(=O)N3CCCC(C(N)=O)C3)cc12 (centres undefined) | -2.512%
38 | O=C(c1cccn1Cc1cccs1)N1CCC(C(=O)N2CCCC2)CC1 | 86.86%
39 | COc1cc(F)ccc1CC(=O)N1CC[C@H]2C(=O)NCCO[C@H]2C1 | -55.09%
40 | Cc1cccc(OCc2nnc(SCC3CCCN(C)C3)o2)c1 (centres undefined) | 17.13%
41 | CCC1COCCN1C(=O)CNC(=O)c1ccsc1 (centres undefined) | -5.336%
42 | COc1cc(CNC(=O)c2csc(Br)c2)ccn1 | 70.51%
43 | O=C(O)C(F)(F)F.O=C(c1cccs1)N1CCC[C@]2(C[C@@H](OCc3ccncc3)CO2)C1 | -0.9808%
44 | Cc1nccn1CCC1CCCCN1C(=O)c1ccc(N(C)C)cc1 (centres undefined) | 11.5%
45 | COc1ncccc1NC(=O)N(Cc1ccccn1)C1CC1 | 99.69%
46 | Cc1ccc(NC(=O)N2CCCC2)c(OCC2CCCO2)c1 (centres undefined) | 97.39%
47 | CCN(CC)C(=O)C1CCCN(c2ncnc3oc(C)nc23)C1 (centres undefined) | 73.24%
48 | CCn1cc(CN2CCc3nc(-c4ccccn4)nc(O)c3C2)cn1 | 107.7%
49 | CC1c2ncc(CNC(=O)C3CC3)n2CCN1CC1CCC1.O=C(O)C(F)(F)F (centres undefined) | 88.49%
50 | O=c1[nH]c2c(-c3ccccn3)nsc2c(=O)n1C1CCCCC1 | 110.2%
51 | CC(C)c1ccc(OCCC(=O)N2CCC(CC(N)=O)CC2)cc1 | -11.97%
52 | COc1ccc(C2=C(C)C(N3CCc4ccccc43)=NS2(=O)=O)cc1 | 41.03%

Row | Structure (SMILES) | Percent Effect
53 | C[S+]([O-])c1nncn1CC(=O)c1ccc(OC(F)F)cc1 (centres undefined) | -3.882%
54 | Cc1cc(F)c2c(c1)CCCN2C(=O)c1cncc(Br)c1 | 14.39%
55 | CC(O)CNc1c(NCc2ccco2)c(=O)c1=O (centres undefined) | 135.5%
56 | O=C(C[S+]([O-])Cc1cccc(C(F)(F)F)c1)NC1CCCC1 (centres undefined) | -0.5467%
57 | Cc1cc(C(=O)NCC2CCC3(CC2)OCCO3)[nH]n1 | -25.64%
58 | Cc1noc(C)c1CN1CCc2cnn(C)c2C1COCC1CC1.O=C(O)C(F)(F)F.O=C(O)C(F)(F)F (centres undefined) | -11.43%
59 | O=C(O)c1cccnc1CN1CCOc2ccccc2C1 | -4.779%
60 | CN(C)C(=O)NC1COC2(CCN(Cc3ccc(Cl)c(F)c3)CC2)C1.O=C(O)C(F)(F)F (centres undefined) | 5.668%
61 | CN(CC1CN(CCn2cc(C#N)cn2)CCO1)c1cccnn1 (centres undefined) | -17.7%
62 | COCCN(CC(C)C)C(=O)c1cccc(Nc2cnccn2)c1 | 186.1%
63 | c1cnc(N2CCc3onc(CN4CCCC4)c3C2)cn1 | 88.59%
64 | CCn1nc(CC(C)C)cc1C(=O)N1CCC2(CC1)[C@H](O)C[C@@H]2O | -14.19%
65 | CS(=O)(=O)c1ccc(OCCNCc2cccc(Cl)c2)cc1 | 6.711%
66 | CNS(=O)(=O)c1ccc(CNC(=O)NCC2CCOC2)cc1 (centres undefined) | 7.061%
67 | CC(=O)N1CC(=O)N(c2ccsc2)CC12CCN(Cc1ccoc1)C2 (centres undefined) | 104.4%
68 | Cn1cc(C[C@H]2[C@H](N3CCOCC3)CCN2C(=O)c2ccoc2)cn1 | -12.72%
69 | COCCn1c2c(ccc1=O)CC(NCc1cccnc1OC)CC2.O=C(O)C(F)(F)F.O=C(O)C(F)(F)F (centres undefined) | 97.75%
70 | CCC1CN(Cc2nnc(C(C)C)o2)CCC(=O)N1Cc1ccccc1 (centres undefined) | -5.543%
71 | Cc1cccnc1CN1CCOC(Cc2cccc3ccccc23)C1 (centres undefined) | -2.143%
72 | O=C1CC2(CCN(C(=O)c3cccc(Cl)c3)CC2)CN1 | -6.217%
73 | COCCOCCNc1cncc(Br)c1 | -4.495%
74 | NC(=O)C1CCN(C(=O)CCSCc2ccc(Cl)c(Cl)c2)CC1 | 148.4%
75 | CCCn1nccc1-c1nccnc1CC1CCN(C(C)=O)C1 (centres undefined) | 94.67%
76 | Cc1cncc(C2CCCN(Cc3ccncc3)C2)n1 (centres undefined) | 93.31%
77 | CCOc1ccc(NS(=O)(=O)c2cc(C)c(C(=O)O)s2)cc1F | -1.908%
78 | Cc1cc(NC(=O)C(C)N2CCN(c3nccs3)CC2)on1 (centres undefined) | -1.934%

Row | Structure (SMILES) | Percent Effect
79 | CCc1nc(CN2CCCN(C(=O)CCc3ccco3)CC2)cs1 | -5.985%
80 | COCCOc1ncccc1C(=O)Nc1c(C)cnn1CC1CC1 | -11.28%
81 | Cc1cc(N2CCC3(CCC(=O)N(CC4CC4)C3)CC2)nc(N)n1 | -10.67%
82 | CN(C)c1cc(CNc2cncc(-n3cccn3)n2)ccn1 | 94.25%
83 | CCc1nc(CNc2nc3c(s2)c(C)nn3C)cs1 | -39.2%
84 | CCC(CC)Cn1ncc(N2CCOCC2)cc1=O | 7.831%
85 | Cc1c(C2CCCN(C(=O)C3CC3)C2)n2c(nc1=O)CCC2.Cl (centres undefined) | 11.8%
86 | CCN(CC1CCOC1)C(=O)c1cccnc1N1CCOCC1 (centres undefined) | -1.739%
87 | COCCN1CCc2ncnc(N(C)C)c2CC1 | 110.9%
88 | O=C(NC(c1ccc(Cl)cc1)C(F)(F)F)c1nc(=O)[nH][nH]1 (centres undefined) | -8.616%
89 | Cc1n[nH]c(C)c1-c1nccnc1CC1CCCN(C)C1 (centres undefined) | 113%
90 | CC(C)c1nccn1C1CCCN(C(=O)c2ccn(C)c(=O)c2)C1 (centres undefined) | -3.204%
91 | O=C(Cc1ccccn1)N1C[C@@H](Oc2cccnc2)[C@H]2OCCC[C@H]21 | 93.72%
92 | O=C(NC[C@@H]1CCCN1)c1cc(COc2cccc(C(F)(F)F)c2)[nH]n1 | 1.903%
93 | CC(=O)c1ccc(CN2CC(Oc3ccccc3C)C2)cc1 | 1.561%
94 | NC(=O)C1CCN(C(=O)c2cccn2Cc2cccs2)C1 (centres undefined) | 92.97%
95 | CC(=O)N1CCC2(CCN(CC3CCCCC3)C2)CC1 | -14.93%
96 | COCCc1noc(CN2CCOC(Cn3cc(C)cn3)C2)n1 (centres undefined) | 92.63%
97 | CN(C)c1nc2n(c(=O)n1)CCN2C(=O)Nc1ccccc1 | 0.604%
98 | CCN(C)S(=O)(=O)N1CCCC1CC(=O)c1cccs1 (centres undefined) | 13.08%
99 | CC(C)(C)c1cc(NC(=O)CN2CCCC2Cn2cncn2)on1 (centres undefined) | 8.198%
100 | Cn1cnnc1C1CCCN(C(=O)NCc2ccc3c(c2)OCO3)C1 (centres undefined) | -7.5%
101 | Cn1cc(NS(=O)(=O)c2ccc(OC(F)(F)F)cc2)ccc1=O | -16.2%
102 | OC[C@@H](O)CN(CCC(F)(F)F)c1ncccn1 | -5.207%
103 | CCN(CC)CCCN1CCC(NC(=O)OC(C)(C)C)CC1 | 13.41%
104 | O=C([C@H]1CCCO1)N1CCc2ncnc(C3CC3)c2CC1 | 109.2%
